Laboratory results: PubChem BioAssay (Tox21)
Records with an inconclusive call do not appear. The source made the active and inactive calls. Unless noted, calls come from the whole dose curve; as a rule, active = well fitted curve in the direction sought with a large enough effect in the repeat runs; inconclusive = weak or mixed curves; inactive = no such curve, though single readings can be large; an effect the other way counts as inactive or inconclusive.

How the values were obtained:
[1] = qHTS assay to identify small molecule antagonists of the estrogen related receptor (ERR) signaling pathway from Tox21 library - cell viability counter screen (AID 1224834); details: ERR reporter cells viability, CellTiter-Fluor, 17.5 h; series mostly up to 92.4 µM; note: nearly all actives have a fitted effect of over 30% in size; note: potency is the fitted concentration of half-maximal effect
How it was run: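 Seeded ERR cells were rested 6 h at 37 C/5% CO2 before compounds, positive and negative controls or DMSO were added. Incubation continued for 17.5 h, and viability was then quantified by CellTiter-Fluor fluorescence.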

[2] = target: Luciferin 4-monooxygenase (Photinus pyralis) (UniProt P08659); test: qHTS assay to identify small molecule inhibitors of firefly luciferase (AID 1224835); note: nearly all actives have a fitted effect of over 25% in size; note: potency is the fitted concentration of half-maximal effect; details: purified P. pyralis luciferase, luminescence inhibition; series mostly up to 115 µM
How it was run: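 Biochemical qHTS: compounds run as interplate titrations against purified firefly enzyme, with D-luciferin and ATP each at its KM concentration. Light output recorded by CCD imaging.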

[3] = qHTS assay to identify small molecule agonists of the constitutive androstane receptor (CAR) signaling pathway - cell viability counter screen (AID 1224836); details: HepG2-CYP2B6-hCAR viability, CellTiter-Fluor, 23 h, PK11195 added to every well; series mostly up to 92.4 µM; note: nearly all actives have a fitted effect of over 45% in size; note: potency is the fitted concentration of half-maximal effect
How it was run: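 Using CellTiter-Fluor, viability of HepG2 cells harbouring hCAR and CYP2B6-2.2kb was measured following 23 h incubation with a 15-concentration compound series plus PK11195 (0.75 uM final).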

[4] = qHTS RealTime-Glo MT Cell Viability Assay in HepG2 cells - 24 hour (AID 1224867); details: RealTime-Glo luminescence; series mostly up to 76.8 µM; note: nearly all actives have a fitted effect of over 50% in size; note: potency is the fitted concentration of half-maximal effect
How it was run: (§1)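 Viability was tracked continuously by NanoLuc luminescence from prosubstrate reduced by living HepG2 cells, at successive time points over 40 h of compound exposure. Cells with reagent were preincubated 5 h at 37 °C before compound addition.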

[5] = qHTS RealTime-Glo MT Cell Viability Assay in HEK293 cells - 32 hour (AID 1224868); details: RealTime-Glo luminescence; series mostly up to 76.8 µM; note: nearly all actives have a fitted effect of over 50% in size; note: potency is the fitted concentration of half-maximal effect; for activity change, negative = cytotoxic: top concentration of the series differs between compounds
How it was run: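 Viability tracked continuously by luminescence as live cells reduce a prosubstrate for NanoLuc; HEK293 cells preincubated 5 h, compound-treated at 37 C, and read at 0, 8, 16, 24, 32 and 40 h.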

[6] = A CellTox Green Cytotoxicity Assay to monitor cytotoxicity in HepG2 cells - 24 hour (AID 1224878); details: CellTox Green fluorescence; series mostly up to 76.8 µM; note: nearly all actives have a fitted effect of over 45% in size; note: potency is the fitted concentration of half-maximal effect
How it was run: (§2)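 Measurements at 0, 8, 16, 24, 32 and 40 h of treatment captured CellTox Green fluorescence in HepG2 cells that had been co-plated with reagent and preincubated 5 h at 37 C/5% CO2.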

[7] = A CellTox Green Cytotoxicity Assay to monitor cytotoxicity in HepG2 cells - 40 hour (AID 1224879); details: CellTox Green fluorescence; series mostly up to 76.8 µM; note: nearly all actives have a fitted effect of over 40% in size; note: potency is the fitted concentration of half-maximal effect
How it was run: as §2

[8] = qHTS RealTime-Glo MT Cell Viability Assay in HEK293 cells - 0 hour (AID 1224880); details: RealTime-Glo luminescence; series mostly up to 76.8 µM; note: top concentration of the series differs between compounds; nearly all actives have a fitted effect of over 45% in size
How it was run: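 HEK293 + NanoLuc + prosubstrate, 600 cells/well; 5 h, 37 C/5% CO2; compound 23 nL in DMSO by pintool; 37 C; luminescence read at 0, 8, 16, 24, 32 and 40 h time points.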

[9] = A CellTox Green Cytotoxicity Assay to monitor cytotoxicity in HepG2 cells - 32 hour (AID 1224883); details: CellTox Green fluorescence; series mostly up to 76.8 µM; note: nearly all actives have a fitted effect of over 50% in size; note: potency is the fitted concentration of half-maximal effect
How it was run: as §2

[10] = A CellTox Green Cytotoxicity Assay to monitor cytotoxicity in HEK293 cells - 8 hour (AID 1224884); details: CellTox Green fluorescence; series mostly up to 76.8 µM; note: nearly all actives have a fitted effect of over 35% in size; note: potency is the fitted concentration of half-maximal effect
How it was run: (§3)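 Tox21 screen in HEK293: membrane-impermeant cyanine dye fluoresces on binding dead-cell DNA; compound pinned 5 h post-seeding, plates held at 37 C, signal read repeatedly through 40 h.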

[11] = qHTS RealTime-Glo MT Cell Viability Assay in HepG2 cells - 16 hour (AID 1224885); details: RealTime-Glo luminescence; series mostly up to 76.8 µM; note: nearly all actives have a fitted effect of over 50% in size; note: potency is the fitted concentration of half-maximal effect
How it was run: as §1

[12] = A CellTox Green Cytotoxicity Assay to monitor cytotoxicity in HEK293 cells - 16 hour (AID 1224888); details: CellTox Green fluorescence; series mostly up to 76.8 µM; note: nearly all actives have a fitted effect of over 35% in size; note: potency is the fitted concentration of half-maximal effect
How it was run: as §3

[13] = qHTS RealTime-Glo MT Cell Viability Assay in HepG2 cells - 0 hour (AID 1224889); details: RealTime-Glo luminescence; series mostly up to 76.8 µM; note: nearly all actives have a fitted effect of over 50% in size
How it was run: as §1

[14] = qHTS assay to identify small molecule antagonists of the sonic hedgehog signaling (Shh) pathway - cell viability counter screen (AID 1259367); details: NIH/3T3 Gli1-Luc viability, CellTiter-Fluor, 24 h; series mostly up to 92.4 µM; note: nearly all actives have a fitted effect of over 55% in size; note: potency is the fitted concentration of half-maximal effect
How it was run: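 Tox21 library chemicals were tested on a Gli1-Luc NIH/3T3 clone (2,000 cells/well) stimulated by conditioned medium; viability was quantified as fluorescence from CellTiter-Fluor reagent added at 23 hr.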

[15] = target: Estrogen receptor (Homo sapiens) (UniProt P03372); test: qHTS assay to identify small molecule agonists of the estrogen receptor alpha (ER-alpha) signaling pathway in the presence of an antagonist (AID 1259383; calls by dose curve; note: top concentration of the series differs between compounds; nearly all actives have a fitted effect of over 15% in size); details: VM7Luc4E2 cells, ERE-luciferase, +ICI-182,780, 22 h; series mostly up to 92.4 µM
How it was run: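 Quantitative HTS confirmation: compounds titrated at 15 concentrations onto estrogen-deprived VM7Luc4E2 cells carrying a four-ERE luciferase construct, with ICI-182,780 present at 10.0nM final. Signal is luminescence after 22hr exposure.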

[16] = qHTS assay to identify small molecule agonists of the TGF-beta/Smad signaling pathway - cell viability counter screen (AID 1346829); details: SBE-bla HEK293T viability, CellTiter-Glo luminescence, 5 h; series mostly up to 76.8 µM; note: top concentration of the series differs between compounds; nearly all actives have a fitted effect of over 45% in size
How it was run: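 Cytotoxicity counter screen: CellTiter-Glo luminescence (30 min, room temperature) measured in the SBE-bla HEK 293T reporter wells after 5 hr compound treatment at 37 C and the 2 hr substrate step.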

[17] = target: Nuclear receptor subfamily 1 group I member 2 (Homo sapiens) (UniProt O75469); test: Human pregnane X receptor (PXR) small molecule agonists, qHTS assay (AID 1346982); details: PXR-Luc HepG2, CYP3A4 luciferase reporter, 24 h; series mostly up to 92.4 µM; note: nearly all actives have a fitted effect of over 35% in size; note: potency is the fitted concentration of half-maximal effect
How it was run: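 Stable HepG2 line reporting PXR-mediated CYP3A4 expression via luciferase. Treatment: 24 hr with compounds in DMSO at 37 C. Detection: ONE-Glo luminescence.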

[18] = target: Cytochrome P450 2C19 (Homo sapiens) (UniProt P33261); test: Cytochrome P450 Family 2 Subfamily C Member 19 (CYP2C19) small molecule antagonists: luciferase reporter qHTS assay (AID 1671197); details: P450-Glo CYP2C19 enzyme, luciferin luminescence, 1 h; series mostly up to 115 µM; note: nearly all actives have a fitted effect of over 65% in size; note: potency is the fitted concentration of half-maximal effect
How it was run: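 Luminescent readout of CYP2C19 activity: luciferin product detected 20 min after adding detection reagent. Before that, compound and enzyme-substrate mix preincubated 10 min at room temperature; NADPH-regenerating system started a 1 h, 37C reaction. Ketoconazole as positive control.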

[19] = target: Retinoic acid receptor RXR-alpha (Homo sapiens) (UniProt P19793); test: qHTS assay to identify small molecule agonists of the RXR signaling pathway (AID 1159527; calls by dose curve; note: nearly all actives have a fitted effect of over 35% in size); details: HEK293T RXRa-UAS-bla, beta-lactamase ratio, 16 h; series mostly up to 76.8 µM
How it was run: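 16 hr incubation of compound-treated RXR-alpha-UAS-bla HEK 293T cells (2% charcoal-stripped FBS, 37 C) preceded a 2 hr room-temperature LiveBLAzer FRET substrate step and blue/green fluorescence measurement.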

[20] = target: Cytochrome P450 2C9 (Homo sapiens) (UniProt P11712); test: Cytochrome P450 Family 2 Subfamily C Member 9 (CYP2C9) small molecule antagonists: luciferase reporter qHTS assay (AID 1671198); details: P450-Glo CYP2C9 enzyme assay, luciferin luminescence; series mostly up to 115 µM; note: nearly all actives have a fitted effect of over 50% in size; note: potency is the fitted concentration of half-maximal effect
How it was run: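 P450-Glo proluciferin substrate with CYP2C9 enzyme; 10 min RT preincubation, then NADPH regeneration 1 h at 37C; luciferin detection reagent 20 min RT, luminescence in relative luminescence units.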
% is set by controls: 0 for no effect and ±100 for the full control effect.

Sequence of Nuclear receptor subfamily 1 group I member 2 (Homo sapiens) (O75469 whole entry, looked up): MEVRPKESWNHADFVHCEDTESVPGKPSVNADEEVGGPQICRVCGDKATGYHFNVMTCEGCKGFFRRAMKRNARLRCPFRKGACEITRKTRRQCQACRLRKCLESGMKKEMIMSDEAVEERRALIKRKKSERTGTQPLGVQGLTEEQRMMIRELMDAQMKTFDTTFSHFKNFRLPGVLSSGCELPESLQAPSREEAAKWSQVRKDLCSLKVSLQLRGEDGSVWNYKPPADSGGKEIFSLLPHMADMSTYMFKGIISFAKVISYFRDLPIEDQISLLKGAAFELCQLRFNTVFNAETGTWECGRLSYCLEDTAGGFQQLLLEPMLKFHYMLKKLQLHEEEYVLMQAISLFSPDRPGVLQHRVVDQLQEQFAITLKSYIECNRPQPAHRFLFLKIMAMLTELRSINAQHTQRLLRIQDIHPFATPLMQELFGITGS
Sequence of Luciferin 4-monooxygenase (Photinus pyralis) (P08659 whole entry, looked up): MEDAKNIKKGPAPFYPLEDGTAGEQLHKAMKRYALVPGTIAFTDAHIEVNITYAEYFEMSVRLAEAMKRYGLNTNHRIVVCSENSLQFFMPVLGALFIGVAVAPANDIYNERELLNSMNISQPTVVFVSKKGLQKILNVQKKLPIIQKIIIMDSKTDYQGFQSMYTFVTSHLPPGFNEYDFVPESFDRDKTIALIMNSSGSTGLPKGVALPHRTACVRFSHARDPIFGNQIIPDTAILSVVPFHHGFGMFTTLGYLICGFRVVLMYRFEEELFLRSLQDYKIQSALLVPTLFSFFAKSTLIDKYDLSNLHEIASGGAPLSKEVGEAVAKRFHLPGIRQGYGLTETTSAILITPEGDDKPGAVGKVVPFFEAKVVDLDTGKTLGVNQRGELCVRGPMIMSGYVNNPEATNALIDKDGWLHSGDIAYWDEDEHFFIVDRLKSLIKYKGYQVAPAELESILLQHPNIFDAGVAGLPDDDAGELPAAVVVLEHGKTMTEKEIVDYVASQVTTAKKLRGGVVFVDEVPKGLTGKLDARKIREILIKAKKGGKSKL
Sequence of Estrogen receptor (Homo sapiens) (P03372 whole entry, looked up): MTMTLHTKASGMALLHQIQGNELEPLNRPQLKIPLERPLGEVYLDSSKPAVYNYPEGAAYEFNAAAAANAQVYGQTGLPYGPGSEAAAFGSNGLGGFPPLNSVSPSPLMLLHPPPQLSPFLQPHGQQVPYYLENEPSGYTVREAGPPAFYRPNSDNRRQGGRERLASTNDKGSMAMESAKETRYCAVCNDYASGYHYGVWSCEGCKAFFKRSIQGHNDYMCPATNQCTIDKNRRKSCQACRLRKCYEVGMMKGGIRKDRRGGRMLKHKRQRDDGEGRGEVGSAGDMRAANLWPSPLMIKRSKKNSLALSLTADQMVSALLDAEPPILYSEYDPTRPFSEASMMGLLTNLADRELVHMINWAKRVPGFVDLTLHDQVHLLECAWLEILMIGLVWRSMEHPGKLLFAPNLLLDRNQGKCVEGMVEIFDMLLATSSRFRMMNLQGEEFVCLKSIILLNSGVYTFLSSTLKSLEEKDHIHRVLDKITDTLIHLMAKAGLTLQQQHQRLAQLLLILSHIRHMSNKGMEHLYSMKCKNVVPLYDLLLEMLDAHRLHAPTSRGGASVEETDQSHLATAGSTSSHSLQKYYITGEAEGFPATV
Sequence of Retinoic acid receptor RXR-alpha (Homo sapiens) (P19793 whole entry, looked up): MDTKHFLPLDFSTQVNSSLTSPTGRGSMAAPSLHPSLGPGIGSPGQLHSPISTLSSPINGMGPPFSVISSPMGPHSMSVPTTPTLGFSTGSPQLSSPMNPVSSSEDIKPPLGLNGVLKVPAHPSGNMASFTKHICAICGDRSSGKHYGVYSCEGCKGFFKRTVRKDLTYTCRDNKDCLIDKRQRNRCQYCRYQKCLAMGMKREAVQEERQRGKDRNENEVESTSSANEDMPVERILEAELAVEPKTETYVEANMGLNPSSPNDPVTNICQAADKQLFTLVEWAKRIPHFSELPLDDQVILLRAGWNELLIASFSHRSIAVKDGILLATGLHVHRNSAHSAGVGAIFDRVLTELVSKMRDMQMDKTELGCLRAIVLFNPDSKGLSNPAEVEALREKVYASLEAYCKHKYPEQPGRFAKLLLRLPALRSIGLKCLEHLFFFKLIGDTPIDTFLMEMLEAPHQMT
Sequence of Cytochrome P450 2C9 (Homo sapiens) (P11712 whole entry, looked up): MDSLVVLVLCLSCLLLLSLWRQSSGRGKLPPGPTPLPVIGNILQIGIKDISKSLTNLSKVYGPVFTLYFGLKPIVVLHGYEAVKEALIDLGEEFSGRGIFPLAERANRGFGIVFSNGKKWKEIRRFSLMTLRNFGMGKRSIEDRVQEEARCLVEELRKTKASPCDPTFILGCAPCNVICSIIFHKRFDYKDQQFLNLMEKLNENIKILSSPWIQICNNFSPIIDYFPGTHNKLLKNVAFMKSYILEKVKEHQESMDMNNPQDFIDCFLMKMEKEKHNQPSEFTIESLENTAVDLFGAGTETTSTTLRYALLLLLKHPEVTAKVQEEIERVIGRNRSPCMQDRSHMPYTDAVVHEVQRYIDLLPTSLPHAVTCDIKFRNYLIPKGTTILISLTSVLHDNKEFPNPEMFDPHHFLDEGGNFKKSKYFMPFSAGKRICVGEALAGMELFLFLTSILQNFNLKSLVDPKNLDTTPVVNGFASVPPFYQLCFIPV
Sequence of Cytochrome P450 2C19 (Homo sapiens) (P33261 whole entry, looked up): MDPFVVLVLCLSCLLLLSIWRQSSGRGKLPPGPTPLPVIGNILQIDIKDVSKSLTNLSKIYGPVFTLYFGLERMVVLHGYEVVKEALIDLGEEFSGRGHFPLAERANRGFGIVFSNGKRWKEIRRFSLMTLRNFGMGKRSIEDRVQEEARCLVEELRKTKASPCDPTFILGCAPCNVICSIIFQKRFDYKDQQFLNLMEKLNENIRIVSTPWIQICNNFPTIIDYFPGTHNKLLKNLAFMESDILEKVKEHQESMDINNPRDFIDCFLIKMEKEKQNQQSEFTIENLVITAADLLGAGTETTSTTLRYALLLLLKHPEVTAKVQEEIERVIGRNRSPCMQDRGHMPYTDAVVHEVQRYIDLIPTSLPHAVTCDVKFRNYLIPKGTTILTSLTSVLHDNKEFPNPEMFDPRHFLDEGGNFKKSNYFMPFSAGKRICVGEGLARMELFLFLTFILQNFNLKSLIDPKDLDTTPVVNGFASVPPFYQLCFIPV

COc1cc(OC)c(OC)cc1C=O
active: Potency [14] 47.1 µM | Potency [18] 38.7 µM
inactive: Potency [1] | Potency [2] | Potency [3] | Potency [4] | Potency [5] | Potency [6] | Potency [7] | outcome [8] | Potency [9] | Potency [10] | Potency [11] | Potency [12] | Potency [13] | outcome [15] | outcome [16] | Potency [17]

Cc1ccc2nc3sc(=O)sc3nc2c1
inactive: viability change, negative = cytotoxic [1] -9.38% [at 19 µM] | viability change, negative = cytotoxic [3] 1.63% [at 19 µM] | activity change, negative = cytotoxicity [4] -4.88% [at 15.8 µM] | activity change, negative = cytotoxic [5] 8.73% [at 15.8 µM] | cytotoxicity [6] -2.5% [at 15.8 µM] | cytotoxicity increase [7] -2.41% [at 15.8 µM] | activity change, negative = cytotoxicity [8] -3.58% [at 15.8 µM] | cytotoxicity increase [9] -5.02% [at 15.8 µM] | cytotoxicity increase [10] 4.71% [at 15.8 µM] | activity change, negative = cytotoxic [11] 0.198% [at 15.8 µM] | activity change [12] -2.03% [at 15.8 µM, stronger effect = higher value] | activity change, negative = cytotoxicity [13] 15.7% [at 15.8 µM] | activation [15] -0.0346% [at 19 µM] | activity change, negative = cytotoxicity [16] 17% [at 15.8 µM] | activation [17] 20.6% [at 19 µM]
active: Potency [18] 16.9 µM

Nc1ccc(Cl)cc1[N+](=O)[O-]
inactive: Potency [19]

Nc1ccc([N+](=O)[O-])cc1
active: Potency [1] 15.4 µM | Potency [5] 38.9 µM | Potency [6] 43.6 µM | Potency [7] 43.6 µM | Potency [9] 43.6 µM | Potency [17] 61.1 µM | Potency [18] 3.56 µM | Potency [20] 25.2 µM
inactive: Potency [4] | outcome [8] | Potency [11] | Potency [13] | outcome [16]

O=[N+]([O-])c1c(Cl)c(Cl)cc(Cl)c1Cl
active: Potency [7] 54.9 µM | Potency [9] 54.9 µM | Potency [12] 49 µM | Potency [18] 71 µM
inactive: Potency [1] | Potency [2] | Potency [3] | Potency [4] | Potency [5] | outcome [8] | Potency [11] | Potency [13] | Potency [14] | outcome [15] | outcome [16]

CCN(CC)C(=O)Cl
inactive: Potency [19] | Potency [1] | Potency [2] | Potency [3] | Potency [4] | Potency [5] | Potency [6] | Potency [7] | outcome [8] | Potency [9] | Potency [10] | Potency [11] | Potency [12] | Potency [13] | Potency [14] | outcome [15] | outcome [16] | Potency [17] | Potency [18] | Potency [20]

ClC(Cl)=C(c1ccc(Cl)cc1)c1ccccc1Cl
inactive: Potency [1] | Potency [2] | Potency [3] | Potency [4] | outcome [8] | Potency [11] | Potency [12] | Potency [13] | Potency [14] | outcome [15] | outcome [16]
active: Potency [17] 30.6 µM | Potency [18] 6.33 µM | Potency [20] 25.2 µM

O=C(c1ccc(Cl)cc1)c1ccc(Cl)cc1
inactive: Potency [19]

Cc1ccc(N(SC(F)(Cl)Cl)S(=O)(=O)N(C)C)cc1
inactive: outcome [8] | Potency [13] | outcome [16] | Potency [17]
active: Potency [1] 30.6 µM | Potency [2] 44.8 µM | Potency [3] 30.6 µM | Potency [4] 11 µM | Potency [5] 5.49 µM | Potency [6] 11 µM | Potency [7] 6.92 µM | Potency [9] 6.92 µM | Potency [10] 21.9 µM | Potency [11] 15.5 µM | Potency [12] 24.5 µM | Potency [14] 17.2 µM | Potency [18] 10 µM | Potency [20] 5.64 µM

Brc1cc(Br)cc(Br)c1
inactive: Potency [19]

Cc1cc(C)c(C(=O)P(=O)(c2ccccc2)c2ccccc2)c(C)c1
active: Potency [5] 49 µM | Potency [14] 54.5 µM | Potency [17] 9.69 µM | Potency [18] 6.33 µM | Potency [20] 15.9 µM
inactive: Potency [2] | Potency [10] | Potency [12] | outcome [15]

O=[N+]([O-])c1cc(C(F)(F)F)ccc1Cl
inactive: Potency [19]

Brc1c2ccccc2c(Br)c2ccccc12
inactive: activation [19] 1.52% [at 6.98 µM]

OCC(c1ccc(Cl)cc1)c1ccc(Cl)cc1
inactive: Potency [19] | Potency [2] | outcome [8] | Potency [13] | outcome [15] | outcome [16]
active: Potency [1] 48.6 µM | Potency [5] 34.7 µM | Potency [6] 38.9 µM | Potency [7] 38.9 µM | Potency [9] 38.9 µM | Potency [10] 43.6 µM | Potency [12] 24.5 µM | Potency [18] 0.0894 µM | Potency [20] 12.6 µM

ClC1=C(Cl)[C@]2(Cl)[C@@H]3[C@@H](Cl)[C@H]4O[C@H]4[C@@H]3C1(Cl)C2(Cl)Cl
inactive: Potency [2] | Potency [3] | outcome [8] | Potency [13] | Potency [14] | outcome [15] | outcome [16]
active: Potency [17] 30.6 µM | Potency [20] 39.9 µM

Cc1nnc2n1-c1sc(CCc3ccc(CC(C)C)cc3)cc1C(c1ccccc1Cl)=NC2C (stereo not given)
inactive: Potency [2] | Potency [10] | Potency [12] | Potency [13] | Potency [14] | outcome [15]
active: Potency [1] 26.6 µM | Potency [5] 9.52 µM | Potency [17] 4.22 µM | Potency [20] 27.5 µM

O=C(c1ccccc1)C(Cl)Cl
inactive: Potency [2] | Potency [6] | outcome [8] | Potency [9] | Potency [10] | Potency [12] | Potency [13] | outcome [15] | outcome [16] | Potency [18]
active: Potency [1] 61.1 µM | Potency [3] 61.1 µM | Potency [5] 38.9 µM
